Screens deposited in PubChem by National Center for Advancing Translational Sciences (NCATS).
TDP1 cell noCPT = qHTS for Inhibitors of human tyrosyl-DNA phosphodiesterase 1 (TDP1): qHTS in cells in absence of CPT. DT40 Tdp1-/- hTDP1 cells, no CPT, ATP luminescence, 48 h. Potency, µM (series often up to 46.2 µM), without a hit: at the highest dose activity change, negative = growth inhibition, actives largely listed as inhibitors. 420,000 tested, 15% active; further: potency means the concentration at half of the fitted maximal effect; nearly all actives have a fitted effect of over 55% in size
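DT40 Tdp1-/-;hTDP1 cells, no CPT (DMSO vehicle only), 400 cells/well; compounds pin-transferred; ≥48 hr, 37 °C; CellTiter-Glo 30 min RT dark, luminescence read.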
TDP1 cell CPT = growth inhibition of DT40 Tdp1-/-;hTDP1 cells with camptothecin (screen for TDP1 inhibitors). chicken DT40 Tdp1-/-;hTDP1 cells + 20 nM CPT, ATP luminescence, 48 h. Potency, µM (titrated, usually from 46.2 µM), for the others: at the top dose activity change, negative = growth inhibition, actives largely listed as inhibitors. 420,000 tested, 12% active. AID 686979; further: potency means the concentration at half of the fitted maximal effect; nearly all actives have a fitted effect of over 55% in size
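Cell growth measured by CellTiter-Glo luminescence after a minimum 48 h, 37 C compound exposure with 20 nM CPT in Tdp1-knockout DT40 cells stably expressing hTDP1, seeded 400/well; qHTS titration format.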
IL-1B inflam inh = inhibitors of inflammasome signaling (IL-1 beta secretion) | AID 743279 | THP-1 LPS/ATP IL-1B secretion, AlphaLISA, 16 h; hits give low values | 360,000 tested, 4.7% active | activity change, % at 57.5 µM; in the data active means activity change below about -50%; inconclusive means mostly about -30% to -49%
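THP-1 cells pretreated 1 hr with compounds (up to 57.5 uM final), then stimulated with LPS (250 ng/mL final) plus ATP (1.25 mM final); secreted IL-1B measured by AlphaLISA after 16 hr, decreased signal indicating inhibition.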
RORg inh = ROR gamma (mouse) transcription inhibition; P51450; Drosophila S2 Gal4-RORgamma UAS-luciferase reporter, 20 h; Potency, µM (doses to about 53.6 µM), without a hit: at the top dose activity change, negative = inhibition, usual class: inhibitors; 310,000 tested, 5.4% active; further: potency means the concentration at half of the fitted maximal effect; nearly all actives have a fitted effect of over 60% in size
Target sequence (P51450 whole entry, looked up, the tested form may be a part): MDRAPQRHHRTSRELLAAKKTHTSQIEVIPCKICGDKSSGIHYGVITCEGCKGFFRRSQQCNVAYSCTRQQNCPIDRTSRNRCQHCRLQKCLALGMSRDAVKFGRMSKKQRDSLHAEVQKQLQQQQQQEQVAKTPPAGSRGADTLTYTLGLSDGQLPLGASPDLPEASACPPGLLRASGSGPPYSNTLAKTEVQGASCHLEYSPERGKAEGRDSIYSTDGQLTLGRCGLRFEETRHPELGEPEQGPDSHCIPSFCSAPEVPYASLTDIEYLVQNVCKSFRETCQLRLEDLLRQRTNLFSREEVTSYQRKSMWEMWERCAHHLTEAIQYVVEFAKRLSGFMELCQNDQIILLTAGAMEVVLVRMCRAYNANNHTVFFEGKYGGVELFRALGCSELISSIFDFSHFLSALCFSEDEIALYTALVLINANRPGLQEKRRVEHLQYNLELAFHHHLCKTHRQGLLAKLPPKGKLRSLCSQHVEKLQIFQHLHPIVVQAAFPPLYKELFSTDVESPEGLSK
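A Gal4/UAS one-hybrid system in insect cells: metallothionein-promoter Gal4–ROR gamma fusion plus Photinus luciferase reporter. Copper sulfate 700 uM final, 20 hr ambient incubation, luminescent detection after 10 min with reagent.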
VP16 counter = inhibits Gal4-VP16 luciferase reporter, ROR gamma counter-screen; Drosophila S2 Gal4-VP16 UAS-luciferase, luminescence, 20 h; Potency, µM (highest dose often 53.6 µM), for the others: top-dose activity, negative = inhibition, actives largely listed as inhibitors; AID 2546; 310,000 tested, 3.5% active;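 further: Gal4-VP16 expression switched on by copper sulfate through the metallothionein promoter; potency means the concentration at half of the fitted maximal effect; nearly all actives have a fitted effect of over 50% in size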
ELG1 repair inh = ELG1-dependent DNA repair inhibition | HEK293T ELG1-luciferase reporter, luminescence, 16 h; DNA damage induced by 5-fluorouridine | Potency, µM (titrated, usually from 46.1 µM), for inactives: at the highest dose activity change, negative = inhibition, actives largely listed as inhibitors | 330,000 tested, 2.3% active; further: potency means the concentration at half of the fitted maximal effect; nearly all actives have a fitted effect of over 55% in size
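Cells (2,000 per well) received 5-fluorouridine plus test compound or DMSO and were incubated 16 hr at 37 °C, 5% CO2. Luciferase activity was read by luminescence 30 min after ONE-Glo addition; signal suppression marked inhibition of damage-induced ELG1 function.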
Numbers without * were called inactive; [ ] = remark or other dose. Shown are actives, neighbours in structure and some others; about 21% of the full set was active somewhere. Unless noted, the call rests on the fitted dose curve; in most records, active means well fitted curve in the direction sought with a large enough effect; inconclusive means small, poorly fitted or top-dose-only effect, or another doubt; inactive means no such curve, though single readings can be large; an effect the other way counts as inactive or inconclusive. On the % scale 0 is the no-effect control and ±100 the full control effect.

How did OC1OC[C@@H](O)[C@@H](O)[C@@H]1O (some centres not stated) do in these assays?
RORg inh: 22%; VP16 counter: 1%

What do the screens show for `Cc1c(CCOC(=O)C23CC4CC(CC(C)(C4)C2)C3)sc[n+]1CC(=O)c1ccccc1`?
TDP1 cell noCPT: 21µM*; TDP1 cell CPT: 23µM*; IL-1B inflam inh: inconclusive; RORg inh: 13%; VP16 counter: -5%; ELG1 repair inh: -8%

Results for CC(C)C[C@H]1CN=C(Nc2ccccc2)N1CC1CCC(C)CC1 (some centres not stated) ?
TDP1 cell noCPT: 18µM*; TDP1 cell CPT: inconclusive; IL-1B inflam inh: -4; RORg inh: -11%; VP16 counter: 3%; ELG1 repair inh: -14%

Results for O=c1[nH]c(SCc2ccc(OC(F)(F)F)cc2)nc2c1CCC2 ?
TDP1 cell noCPT: inconclusive; TDP1 cell CPT: inconclusive; IL-1B inflam inh: 0

Results for CCCCN(Cc1cc2cc(OC)ccc2[nH]c1=O)S(=O)(=O)c1ccc(C)cc1 ?
TDP1 cell noCPT: 7.3µM*; TDP1 cell CPT: 10µM*; IL-1B inflam inh: -20; RORg inh: inconclusive; VP16 counter: inconclusive; ELG1 repair inh: inconclusive

How did COc1cc(/C=C(\C#N)c2nc3ccccc3[nH]2)cc(OC)c1O do in these assays?
TDP1 cell noCPT: 13µM*; TDP1 cell CPT: 16µM*; IL-1B inflam inh: -60*; RORg inh: 8%; VP16 counter: -19%; ELG1 repair inh: -30%

What do the screens show for `O=C1CCCC(O)=C1N=Nc1cccc(C(=O)O)c1`?
TDP1 cell noCPT: -1%; TDP1 cell CPT: 11%; IL-1B inflam inh: 14; RORg inh: -22%; VP16 counter: 6%; ELG1 repair inh: inconclusive

How did COc1ccc(NC(=O)C(=O)N/N=C\c2ccc(CNC(=O)C(=O)Nc3ccc(C)c(C)c3)o2)c(OC)c1 do in these assays?
TDP1 cell noCPT: 9.2µM*; TDP1 cell CPT: 5.2µM*; IL-1B inflam inh: 28; RORg inh: 11%[1.91 µM]; VP16 counter: 3.2µM*; ELG1 repair inh: -7%

What do the screens show for `CCN(c1cccc(C)c1)S(=O)(=O)c1ccc2c(c1)CCN2C(C)=O`?
TDP1 cell noCPT: 16µM*; TDP1 cell CPT: inconclusive; IL-1B inflam inh: 16; RORg inh: 40%; VP16 counter: -1%; ELG1 repair inh: -25%

What do the screens show for `O=c1c2ccccc2nc(/C=C/c2cccc(Br)c2)n1CCCO`?
TDP1 cell noCPT: 13µM*; TDP1 cell CPT: inconclusive; IL-1B inflam inh: -85*; RORg inh: 35%; VP16 counter: -3%; ELG1 repair inh: 15µM*

How did Cc1ccc(C(=O)O/N=C(\N)c2ccccn2)c(C)c1 do in these assays?
TDP1 cell noCPT: -24%; TDP1 cell CPT: inconclusive; IL-1B inflam inh: inconclusive; RORg inh: inconclusive; VP16 counter: 6.3µM*; ELG1 repair inh: inconclusive

Results for CC(C)C[C@H](NC(=O)OC(C)(C)C)c1n[nH]c(=S)n1N ?
TDP1 cell noCPT: -11%; TDP1 cell CPT: -5%; IL-1B inflam inh: 4; RORg inh: inconclusive; VP16 counter: inconclusive; ELG1 repair inh: -9%

How did O=c1c2sccc2n(Cc2cc(=O)n3ccccc3n2)c(=O)n1-c1cc(F)ccc1F do in these assays?
TDP1 cell noCPT: 0%; TDP1 cell CPT: -16%

Results for CCCN(CCC)C(=S)NC(=O)c1ccc(-c2ccccc2)cc1 ?
TDP1 cell noCPT: inconclusive; TDP1 cell CPT: inconclusive; IL-1B inflam inh: 9; RORg inh: 0.5µM*; VP16 counter: 0.13µM*; ELG1 repair inh: 11%

Results for CCc1ccc(NC(=O)C2(c3cccs3)CCOCC2)cc1 ?
TDP1 cell noCPT: -30%; TDP1 cell CPT: -9%

Results for CN(CC(=O)Nc1cccc(F)c1)C(=O)c1cc([N+](=O)[O-])ccc1N1CCCCC1 ?
TDP1 cell noCPT: 29µM*; TDP1 cell CPT: inconclusive; IL-1B inflam inh: 15; ELG1 repair inh: 4%

How did O=C(Nc1cccc(Cl)c1)C1=Cc2cc(Cl)ccc2OC1 do in these assays?
TDP1 cell noCPT: inconclusive; TDP1 cell CPT: inconclusive; IL-1B inflam inh: -6; RORg inh: 40%; VP16 counter: 13%; ELG1 repair inh: -14%
